# Experimental data taken from publication PMC11062922 (Nature Chemical Biology, 2023).
# Read-outs that look alike come from different tables or passages of the source.
# Columns and labels:
# Parameters in all cases: species or system human, MV4-11 + K-562 + COLO205 + SK-N-BE2 + OVCAR-8
# ADCK1 = conditions: read-out: apparent Kd, n = 1
# MAPK8 = conditions: read-out: apparent Kd, n = 1
# CSNK1A1 = conditions: read-out: apparent Kd, n = 1
# MARK2 = conditions: read-out: apparent Kd, n = 1
# PHKG2 = conditions: read-out: apparent Kd, n = 1
# PRKAA2 = conditions: read-out: apparent Kd, n = 1
# ROCK2 = conditions: read-out: apparent Kd, compound concentrations: 100 nM and 1000 nM (sheet 'Samples'), n = 1
# STK16 = conditions: read-out: apparent Kd, n = 1
# STK3 = conditions: read-out: apparent Kd, n = 1
# TNIK = conditions: read-out: apparent Kd, n = 1
# YES1 = conditions: read-out: apparent Kd, n = 1
# ATM = conditions: read-out: apparent Kd; compound concentrations: 100 nM and 1000 nM (sheet 'Samples'), CATDS: 6.3051453748071404E-2; n = 1
# CDK17 = conditions: read-out: apparent Kd; compound concentrations: 100 nM and 1000 nM (sheet 'Samples'), CATDS: 1.55525424836102E-2; n = 1
# HCK = conditions: read-out: apparent Kd; compound concentrations: 100 nM and 1000 nM (sheet 'Samples'), CATDS: 1.6731376225889199E-2; n = 1
# SRC = conditions: read-out: apparent Kd; compound concentrations: 100 nM and 1000 nM (sheet 'Samples'), CATDS: 1.60653948835471E-2; n = 1
# BUB1 = conditions: read-out: apparent Kd; compound concentrations:100 nM and 1000 nM (sheet 'Samples'); n = 1
# EPHA2 = conditions: read-out: apparent Kd; compound concentrations:100 nM and 1000 nM (sheet 'Samples'); n = 1
# PRKX = conditions: read-out: apparent Kd; compound concentrations: 100 nM and 1000 nM (sheet 'Samples'), CATDS: 4.4311971030028298E-2; n = 1
# [1] = compound concentrations:100 nM and 1000 nM (sheet 'Samples')
smiles,measurement,setting,value
Cc1n[nH]c2cc(Nc3ccnc(Nc4cccc(CN5CCOCC5)c4)n3)ccc12 [GW682569X],potency estimated from few doses,"ADCK1; compound concentrations: 100 nM and 1000 nM (sheet 'Samples'), CATDS: 0.121280285214534",760 nM
same,potency estimated from few doses,"MAPK8; compound concentrations: 100 nM and 1000 nM (sheet 'Samples'), CATDS: 8.8519756402374403E-2",1870 nM
COc1cc[nH]c1/C=C1\C(=O)Nc2ccc(F)c(C#CC3(O)CCNCC3)c21.Cl [RO0282986-001],potency estimated from few doses,"ADCK1; compound concentrations: 100 nM and 1000 nM (sheet 'Samples'), CATDS: 9.6711432627754196E-3",1510 nM
same,potency estimated from few doses,"CSNK1A1; compound concentrations: 100 nM and 1000 nM (sheet 'Samples'), CATDS: 9.4699947154489802E-3",1660 nM
same,potency estimated from few doses,"MAPK8; compound concentrations: 100 nM and 1000 nM (sheet 'Samples'), CATDS: 1.15534009295916E-2",801 nM
same,potency estimated from few doses,"MARK2; compound concentrations: 100 nM and 1000 nM (sheet 'Samples'), CATDS: 1.32977550051059E-2",536 nM
same,potency estimated from few doses,"PHKG2; compound concentrations: 100 nM and 1000 nM (sheet 'Samples'), CATDS: 1.06478310552471E-2",1050 nM
same,potency estimated from few doses,"PRKAA2; compound concentrations: 100 nM and 1000 nM (sheet 'Samples'), CATDS: 1.2623383108322899E-2",618 nM
same,potency estimated from few doses,ROCK2; CATDS: 1.22765922159753E-2,668 nM
same,potency estimated from few doses,"STK16; compound concentrations: 100 nM and 1000 nM (sheet 'Samples'), CATDS: 1.3388611542508999E-2",526 nM
same,potency estimated from few doses,"STK3; compound concentrations: 100 nM and 1000 nM (sheet 'Samples'), CATDS: 1.6307369361129399E-2",326 nM
same,potency estimated from few doses,"TNIK; compound concentrations: 100 nM and 1000 nM (sheet 'Samples'), CATDS: 1.31715083861153E-2",550 nM
O=C(O)C(F)(F)F.O=c1[nH]ccc2nc(N[C@@H]3CCNC3)nc(Nc3cc(Cl)cc(Cl)c3)c12 [GSK2188764A],potency estimated from few doses,ADCK1; [1],1680 nM
same,potency estimated from few doses,MARK2; [1],535 nM
same,potency estimated from few doses,PHKG2; [1],786 nM
same,potency estimated from few doses,PRKAA2; [1],106 nM
same,potency estimated from few doses,STK3; [1],847 nM
same,potency estimated from few doses,TNIK; [1],1270 nM
COc1cc(Nc2nccc(N3CCC(NC(=O)c4cccc(NC(C)=O)c4)C3)n2)cc(OC)c1OC (stereo not drawn) [GSK1379754A],potency estimated from few doses,"ADCK1; compound concentrations: 100 nM and 1000 nM (sheet 'Samples'), CATDS: 8.2961514797517094E-2",1820 nM
Cl.Cl.NC(CNC(=O)c1cc(Br)c(-c2ccnc3[nH]ccc23)s1)c1ccccc1.NC(CNC(=O)c1cc(Br)c(-c2ccnc3[nH]ccc23)s1)c1ccccc1 (stereo not drawn) [GSK1322949A],potency estimated from few doses,ROCK2; CATDS: 0.12553300825941399,122 nM
CNc1cc(-c2ccc3c(N)n[nH]c3c2)nc(N)n1 [GSK2224810A],potency estimated from few doses,CSNK1A1; [1],2450 nM
same,potency estimated from few doses,YES1; [1],1160 nM
CCn1c(-c2cccnc2O)nc2cnccc21 [SB-736715],potency estimated from few doses,ATM,146 nM
same,potency estimated from few doses,CDK17,1200 nM
same,potency estimated from few doses,"CSNK1A1; compound concentrations: 100 nM and 1000 nM (sheet 'Samples'), CATDS: 1.24384070369575E-2",1990 nM
same,potency estimated from few doses,HCK,1040 nM
same,potency estimated from few doses,"MAPK8; compound concentrations: 100 nM and 1000 nM (sheet 'Samples'), CATDS: 1.2937412229939001E-2",1800 nM
same,potency estimated from few doses,"PHKG2; compound concentrations: 100 nM and 1000 nM (sheet 'Samples'), CATDS: 1.25059866085428E-2",1960 nM
same,potency estimated from few doses,SRC,1130 nM
same,potency estimated from few doses,"STK16; compound concentrations: 100 nM and 1000 nM (sheet 'Samples'), CATDS: 1.41773006803768E-2",1460 nM
same,potency estimated from few doses,"STK3; compound concentrations: 100 nM and 1000 nM (sheet 'Samples'), CATDS: 1.16838495849846E-2",2360 nM
same,potency estimated from few doses,"YES1; compound concentrations: 100 nM and 1000 nM (sheet 'Samples'), CATDS: 1.8559890598855499E-2",859 nM
CC(C)Oc1ccc2c(-c3ccnc(Nc4ccc(N5CCN(C)CC5)cc4)n3)cnn2n1 [GW696155X],potency estimated from few doses,ADCK1; [1],44.9 nM
same,potency estimated from few doses,BUB1,853 nM
same,potency estimated from few doses,MAPK8; [1],352 nM
same,potency estimated from few doses,STK16; [1],39.2 nM
CS(=O)(=O)CCn1c(=O)c(Oc2ccc(F)cc2F)cc2cnc(NC3CCOCC3)nc21 [RO5027956-000],potency estimated from few doses,BUB1,1490 nM
same,potency estimated from few doses,EPHA2,1060 nM
same,potency estimated from few doses,MAPK8; [1],1130 nM
NCC(NC(=O)c1cc(-c2cn[nH]c2)c(-c2ccnc3[nH]ccc23)s1)c1ccccc1.NCC(NC(=O)c1cc(-c2cn[nH]c2)c(-c2ccnc3[nH]ccc23)s1)c1ccccc1.O=C(O)C(F)(F)F.O=C(O)C(F)(F)F (stereo not drawn) [GSK1325775A],potency estimated from few doses,"CSNK1A1; compound concentrations: 100 nM and 1000 nM (sheet 'Samples'), CATDS: 3.28567634973949E-2",1500 nM
same,potency estimated from few doses,PRKX,641 nM
same,potency estimated from few doses,ROCK2; CATDS: 0.17011597804612999,47.4 nM
